# PubChem BioAssay AID493231 (Broad Institute, 2011)
# Results with a measured potency or affinity are listed apart. Calls of active or inactive are those of the source. The rule behind the calls is not given here.
# Biological target: Acyl-homoserine lactone acylase PvdQ (Pseudomonas aeruginosa (strain ATCC 15692 / DSM 22644 / CIP 104116 / JCM 14847 / LMG 12228 / 1C / PRS 101 / PAO1)) (UniProt Q9I194)
# Experiment: PvdQ acylase enzyme activity blockers – biochemical, fluorescence, plate reader and imaging, cherry-picks, dose response (AID 493231);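 note: more negative values mean stronger inhibition of the acylase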
# Acyl-homoserine lactone acylase PvdQ (Pseudomonas aeruginosa (strain ATCC 15692 / DSM 22644 / CIP 104116 / JCM 14847 / LMG 12228 / 1C / PRS 101 / PAO1)), sequence (Q9I194 whole entry, looked up): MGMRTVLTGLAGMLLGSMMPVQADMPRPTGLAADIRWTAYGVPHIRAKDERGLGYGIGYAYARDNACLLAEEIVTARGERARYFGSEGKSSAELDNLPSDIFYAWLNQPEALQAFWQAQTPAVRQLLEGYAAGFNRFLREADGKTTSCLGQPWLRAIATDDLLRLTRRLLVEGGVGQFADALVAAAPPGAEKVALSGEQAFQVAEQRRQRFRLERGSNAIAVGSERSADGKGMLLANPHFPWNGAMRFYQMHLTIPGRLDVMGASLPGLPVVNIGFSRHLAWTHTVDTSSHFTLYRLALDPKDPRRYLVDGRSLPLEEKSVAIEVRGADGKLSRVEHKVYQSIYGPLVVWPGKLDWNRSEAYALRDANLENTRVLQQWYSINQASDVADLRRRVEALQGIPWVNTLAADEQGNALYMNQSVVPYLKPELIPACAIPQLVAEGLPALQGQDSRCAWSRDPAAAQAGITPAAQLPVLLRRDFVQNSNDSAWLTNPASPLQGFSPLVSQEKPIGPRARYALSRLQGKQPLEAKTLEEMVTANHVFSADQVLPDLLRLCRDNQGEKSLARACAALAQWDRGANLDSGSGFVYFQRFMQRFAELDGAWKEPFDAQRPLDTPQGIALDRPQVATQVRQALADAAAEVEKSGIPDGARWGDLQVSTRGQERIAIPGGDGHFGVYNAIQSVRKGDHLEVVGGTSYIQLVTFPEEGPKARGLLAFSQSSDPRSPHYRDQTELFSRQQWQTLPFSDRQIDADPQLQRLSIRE
row,Structure (SMILES),outcome
1,C=CCn1c(=O)/c(=C/c2ccc(C)o2)s/c1=C(/C#N)C(=O)c1ccccc1,inactive
2,C=CCNC(=S)NNC(=O)C(CC(C)C)CC(C)O (stereo unspecified),inactive
3,CC(=O)Nc1nc(-c2ccc(Cl)cc2)ns1,inactive
4,CCOc1ccc(NC(=S)NCc2cccnc2)cc1,inactive
5,CC(C)[N+]1=C2C=CC=CC=C2SC12C([N+](=O)[O-])=CC(=[N+]([O-])[O-])C=C2[N+](=O)[O-] (stereo unspecified),inactive
6,CNC(=S)N/N=C/c1cc(C)n(-c2ccc(Cl)c(Cl)c2)c1C,inactive
7,O=c1[nH]c(C2CCN(S(=O)(=O)c3ccc(C(F)(F)F)cc3)CC2)nc2c1nnn2Cc1ccc(F)cc1,inactive
8,CN1CCN(C(=O)c2cccn(Cc3ccc(C(F)(F)F)cc3)c2=O)CC1,inactive
9,COCCCNC(=O)c1cc(S(=O)(=O)NCCCN2CCCC2=O)ccc1Cl,inactive
10,COc1ccccc1OCCC(=O)OCC(=O)c1c(N)n(C)c(=O)n(C)c1=O,inactive
11,CCn1c(Cc2ccccc2)nnc1SCC(=O)Nc1ccccc1,inactive
12,Cc1nc(N2CCNCC2)c2c3c(sc2n1)CCCC3,inactive
13,O=[N+]([O-])c1ccc2c(c1)Cc1cc(F)ccc1-2,inactive
14,CCOc1ccc(NC(=O)NCc2cccn2C)cc1,inactive
15,Cc1ccc(S(=O)(=O)NCc2ccccn2)cc1C,inactive
16,NC(=O)c1cc(Sc2ccccc2)nc2ccccc12,inactive
17,O=C(CCc1ccccc1)Nc1ccc2c(c1)OCO2,inactive
18,CCOC(=O)C1CCCN(C(=O)c2cc(S(=O)(=O)N(C)C)ccc2N2CCCC2)C1 (stereo unspecified),inactive

row,Structure (SMILES),outcome
1,CC(C)(C)OC(=O)N(CCc1ccccc1)Cc1ccccc1OCc1cccc(NC(=O)C2CC2)c1,inactive
2,COc1ccccc1CNS(=O)(=O)CCNCCc1ccccc1,inactive
3,COc1cc(NC(=S)NC2CC(C)(C)NC(C)(C)C2)cc(OC)c1,inactive
4,COc1ccc(-c2cc3cccc(OC)c3oc2=O)cc1,inactive
5,Cc1cc(C)cc(N2C(=O)CC(Sc3ccccc3C(=O)O)C2=O)c1 (stereo unspecified),inactive
6,Cc1cccc(Nc2nnc(SCC(=O)c3c(N)n(C4CC4)c(=O)[nH]c3=O)s2)c1,inactive
7,N#C/C(C(=S)Nc1ccccc1)=C1/NN=C(N2CCOCC2)N1c1ccccc1,inactive
8,CC(Sc1nnc(-c2ccccc2F)n1C)C(=O)NC1CCCCC1 (stereo unspecified),inactive
9,C(=C\c1nnc(-c2cccs2)o1)/c1ccccc1,inactive
10,Cn1cccc1Cc1nnc(SCC(=O)N2CCN(c3ccccc3)CC2)n1-c1ccc(F)cc1,inactive
11,O=C(CCCN1C(=O)/C(=C/c2ccccc2)SC1=S)Nc1ccccc1O,inactive
12,COCCNC(=O)c1cc2nc(-c3ccccc3)cc(C)n2n1,inactive
13,Cc1cc(C)cc(NC(=O)C(OC(=O)c2cccs2)c2ccccc2)c1 (stereo unspecified),inactive
14,COC(=O)c1sccc1N/N=C/c1ccc(OC)c(OC)c1OC,inactive
15,Cc1cc(NC(=O)Nc2ccc(F)c(Cl)c2)no1,inactive
16,CC(=O)c1ccc2c3c(cc(C)c2c1)CCCC3,inactive
17,COc1ccccc1N(CC(O)Cn1ccnc1C)S(=O)(=O)c1ccccc1 (stereo unspecified),inactive
18,COc1ccc(OC)c(C(=O)c2oc3ccccc3c2NC(C)=O)c1,inactive
